# From PubChem BioAssay (NCATS)
# For some assays here: Potency and affinity values are given separately. Active and inactive are the calls of the source. A call without a number means that no potency is given here. Unless noted, the rule behind the calls is not given here.
# Tests used:
# [1] = Ebola virus entry assay, green fluorescence channel
# [2] = Ebola virus entry assay, blue channel fluorescence
# [3] = Ebola virus entry assay, green channel fluorescence
# [4] = biological target: T1, Hexokinase-4 (Homo sapiens) + Glucokinase regulatory protein (Homo sapiens) (UniProt P35557+Q14397); assay: qHTS assay for inhibitors of recombinant human GCK-GKRP interaction: Diaphorase-coupled assay (AID 743205; active = well fitted curve in the direction sought with a large enough effect); settings: G6PDH/diaphorase resorufin fluorescence; series mostly up to 57.5 µM
# In short: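 Resorufin fluorescence (525/590 nm), read each minute over 30 min, reports GCK activity coupled via G6PDH and diaphorase. Reaction: 10 nM GST-GCK, 10 nM FLAG-GKRP, 5 mM glucose, 0.4 mM ATP, 0.15 mM NADP+, 0.1 mM resazurin.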
# [5] = biological target: T1, Hexokinase-4 (Homo sapiens) + Glucokinase regulatory protein (Homo sapiens); assay: qHTS assay for inhibitors of recombinant human GCK-GKRP interaction: ADP-Glo assay (AID 743206; active = well fitted curve in the direction sought with a large enough effect); settings: ADP-Glo luminescence, 60 min, 0% = vehicle-only wells with enzyme present; series mostly up to 76.9 µM
# In short: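 GST-GCK and FLAG-GKRP (15 nM each in the dispensed mix, with 2 uM S6P) react with 0.4 mM ATP and 5 mM glucose (final) in Hepes pH 7.6 for 60 min at room temperature. ADP is measured by ADP-Glo luminescence.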
# [6] = biological target: T1, Hexokinase-4 (Homo sapiens) + Glucokinase regulatory protein (Homo sapiens); assay: qHTS assay for inhibitors of recombinant human GCK-GKRP interaction: HTRF assay (AID 743207; active = well fitted curve in the direction sought with a large enough effect); settings: recombinant GCK-GKRP HTRF binding, 60 min; series mostly up to 57.5 µM
# In short: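 HTRF read-out (ex 320 nm; 615/665 nm emission) after 60 min RT equilibration of 5 nM GST-GCK, 5 nM FLAG-GKRP, 2 uM S6P, compound and anti-FLAG/anti-GST detection antibodies; signal normalized between DMSO wells with and without GCK.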
# [7] = qHTS profiling of the MIPE4 collection as inhibitors of Plasmodium falciparum (DD2) proliferation (AID 743345); settings: P. falciparum Dd2 in erythrocytes, SYBR Green DNA, 72 h; at 28.5 µM (top of the series) unless noted
# In short: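 Erythrocytes infected with P. falciparum (0.3% parasitemia, 2.5% hematocrit) incubated with compounds 72 h at 37 C, 5% CO2. Lysis with saponin/Triton buffer containing SYBR Green I, overnight at room temperature in the dark; DNA fluorescence (485/535 nm) normalised to 0.29 uM artemisinin and DMSO.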
# [8] = Ebola virus entry assay, ratio channel
# T1 sequence (P35557 whole entry, looked up): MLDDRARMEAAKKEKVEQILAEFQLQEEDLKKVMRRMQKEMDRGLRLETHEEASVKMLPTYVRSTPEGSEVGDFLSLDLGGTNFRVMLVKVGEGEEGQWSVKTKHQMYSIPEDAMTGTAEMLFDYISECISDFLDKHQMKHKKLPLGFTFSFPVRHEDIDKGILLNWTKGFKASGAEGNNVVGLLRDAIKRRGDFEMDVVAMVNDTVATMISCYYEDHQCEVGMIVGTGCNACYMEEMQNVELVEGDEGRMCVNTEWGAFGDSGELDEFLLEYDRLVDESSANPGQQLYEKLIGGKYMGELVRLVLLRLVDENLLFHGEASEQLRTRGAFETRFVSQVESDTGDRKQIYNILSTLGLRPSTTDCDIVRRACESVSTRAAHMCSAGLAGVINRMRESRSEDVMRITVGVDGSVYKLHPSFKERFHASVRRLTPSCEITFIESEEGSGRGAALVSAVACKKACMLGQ
# T1 sequence (Q14397 whole entry, looked up): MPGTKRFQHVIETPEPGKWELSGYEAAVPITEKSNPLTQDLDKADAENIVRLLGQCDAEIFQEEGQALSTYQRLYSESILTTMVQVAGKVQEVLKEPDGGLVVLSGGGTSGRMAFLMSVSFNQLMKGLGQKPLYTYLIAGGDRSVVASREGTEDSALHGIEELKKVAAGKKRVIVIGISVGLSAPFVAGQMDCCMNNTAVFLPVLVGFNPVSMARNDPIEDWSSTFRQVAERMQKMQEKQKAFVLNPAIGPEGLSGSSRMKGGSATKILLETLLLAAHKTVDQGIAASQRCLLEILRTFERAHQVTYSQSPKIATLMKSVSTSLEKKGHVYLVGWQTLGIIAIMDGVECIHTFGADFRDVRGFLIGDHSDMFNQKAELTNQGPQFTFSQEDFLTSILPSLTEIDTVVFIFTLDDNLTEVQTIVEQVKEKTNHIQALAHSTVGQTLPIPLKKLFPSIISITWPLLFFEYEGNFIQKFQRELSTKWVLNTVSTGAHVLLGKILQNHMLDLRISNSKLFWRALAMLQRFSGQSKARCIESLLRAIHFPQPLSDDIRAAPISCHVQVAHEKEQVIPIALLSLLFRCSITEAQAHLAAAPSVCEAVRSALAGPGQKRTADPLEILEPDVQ
smiles,measurement,setting,value
C[N+](C)(C)CCOC(N)=O,efficacy,[1],12.2% (inactive)
same,outcome,[2],inactive
same,outcome,[3],inactive
CCO/C([O-])=N/c1c[n+](N2CCOCC2)no1,efficacy,[1],-25.2% (inactive)
same,outcome,[2],inactive
same,outcome,[3],inactive
CC(C(=O)O)c1ccc(/C=C2\CCCCC2=O)cc1 (stereo unspecified),efficacy,[1],13.8% (inactive)
same,outcome,[2],inactive
same,outcome,[3],inactive
O=C(CCCN1CCC2(CC1)C(=O)NCN2c1ccccc1)c1ccc(F)cc1,outcome,[4],inactive
same,outcome,[5],inactive
same,outcome,[6],inactive
CC(C)c1cccc(C(C)C)c1O,outcome,[4],inactive
same,outcome,[5],inactive
same,outcome,[6],inactive
same,"parasite growth remaining, % of DMSO control (lower = more inhibition)",[7],102%
O=c1[nH]cnc2[nH]ncc12,"parasite growth remaining, % of DMSO control (lower = more inhibition)",[7],91.2%
COc1cc2nc(Cl)nc(N)c2cc1OC,efficacy,[1],-33.8% (inactive)
same,outcome,[8],inactive
same,outcome,[3],inactive
COc1nccnc1NS(=O)(=O)c1ccc(N)cc1,efficacy,[1],-13.7% (inactive)
same,outcome,[8],inactive
same,outcome,[3],inactive
CCCCCCCCCCC[C@@H](C[C@@H]1OC(=O)[C@H]1CCCCCC)OC(=O)[C@H](CC(C)C)NC=O,efficacy,[1],-27.6% (inactive)
same,outcome,[8],inactive
same,outcome,[3],inactive
CC1(C)O[C@@H]2C[C@H]3[C@@H]4CCC5=CC(=O)C=C[C@]5(C)[C@@H]4[C@@H](O)C[C@]3(C)[C@]2(C(=O)CO)O1,efficacy,[1],50.6% (inactive)
same,outcome,[8],inactive
same,outcome,[3],inactive
O=C1NCC2(CCN(CCc3ccccc3)CC2)O1,efficacy,[1],10.9% (inactive)
same,outcome,[8],inactive
same,outcome,[3],inactive
COC(=O)[C@@H](N)CCCN/C(N)=N/[N+](=O)[O-],efficacy,[1],-11.3% (inactive)
same,outcome,[8],inactive
same,outcome,[3],inactive
CC1(C)OC(=O)NC1=O,efficacy,[1],15.4% (inactive)
same,outcome,[8],inactive
same,outcome,[3],inactive
C[C@H]1O[C@@H](n2cc(F)c(=O)[nH]c2=O)[C@H](O)[C@@H]1O,efficacy,[1],-18.2% (inactive)
same,outcome,[8],inactive
same,outcome,[3],inactive
